Results published in PubChem BioAssay AID454 (Sanford-Burnham Center for Chemical Genomics, 2006).
In all, about 10,000 compounds went through this assay and about 25 (0.2%) were called active.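 How the source made its calls: active means compound among top-ranked inhibitors of TNF-induced VCAM-1 adhesion protein staining, with the hit upheld by image or statistical review; inactive means the rest, including hits rejected on review.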 The sample as a whole holds a higher share of actives than the screen did.

assay: inhibitors of TNFa-induced VCAM-1 surface display, cell-based, plate reader, pooled HUVEC, TNFa stimulus (AID 454); conditions: HUVEC TNFa-induced VCAM-1 surface immunofluorescence; stronger effect = higher value,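 compound tested at 5 µM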

SMILES | inhibition
O=C(CN1C(=O)CN=C(c2ccccc2)c2ccccc21)NCc1ccco1 | inactive
O=C(Cn1cc(C(=O)c2ccccc2)c2ccccc21)NCc1ccco1 | inactive
COc1ccc(CCn2c(O)c(C=NCc3cccnc3)c(=O)[nH]c2=O)cc1OC | inactive
CCOc1ccc(C2SCC(=O)Nc3c2c(=O)[nH]n3C2CCCCCC2)cc1 (stereo not given) | inactive
Cc1cccc(C2=NCC(=O)N(CC(=O)NCc3ccco3)c3sc4c(c32)CCCC4)c1 | 78.7% (active)
